From the supplement of paper PMC8728848
Shown is part of a subset that was picked to be rich in the strongest signals.

What was measured:
Experiment in all cases: glycan array binding signal (z-score within array); higher = stronger binding
Conditions in all cases: glycan notation: IUPAC condensed, linker removed
[1] = biological target: Fuc(a1-2)Gal(b1-4)GlcNAc
Outline: (§1)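 Glycan array data were curated from 3228 arrays in the Consortium for Functional Glycomics database and kept only where the protein sequence was available. Glycan names were converted to IUPAC-condensed notation, and columns mapping to the same glycan were averaged. The binding signal is a within-array Z-score, averaged across arrays of the same protein sequence at different concentrations or buffers and across linkers. Negative Z-scores can be read as non-binding.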

[2] = biological target: Fuc(a1-2)[Gal(a1-4)]Gal(b1-4)GlcNAc
Outline: as §1

[3] = biological target: Fuc(a1-2)[GalNAc(a1-3)]Gal(b1-4)GlcNAc(b1-2)Man(a1-3)[Fuc(a1-2)[GalNAc(a1-3)]Gal(b1-4)GlcNAc(b1-2)Man(a1-6)]Man(b1-4)GlcNAc(b1-4)GlcNAc
Outline: as §1

[4] = biological target: Fuc(a1-2)[GalNAc(a1-3)]Gal(b1-4)GlcNAc(b1-3)Gal(b1-4)GlcNAc
Outline: as §1

[5] = biological target: Fuc(a1-2)[GalNAc(a1-3)]Gal(b1-4)GlcNAc(b1-3)Gal(b1-4)GlcNAc(b1-3)Gal(b1-4)GlcNAc
Outline: as §1

[6] = biological target: Fuc(a1-2)[GalNAc(a1-4)]Gal(b1-4)GlcNAc
Outline: as §1

[7] = biological target: Gal(a1-4)Gal(b1-4)GlcNAc(b1-3)Gal(b1-4)Glc
Outline: as §1

[8] = biological target: Gal(a1-4)GlcNAc
Outline: as §1

[9] = biological target: Gal(b1-3)GlcNAc(b1-3)Gal(b1-4)Glc
Outline: as §1

[10] = biological target: Gal(b1-3)GlcNAc(b1-3)Gal(b1-4)GlcNAc
Outline: as §1

[11] = biological target: Gal(b1-4)GlcNAc(b1-2)Man(a1-3)[GlcNAc(b1-2)Man(a1-6)]Man(b1-4)GlcNAc(b1-4)GlcNAc
Outline: as §1

[12] = biological target: Gal(b1-4)GlcNAc(b1-2)[Gal(b1-4)GlcNAc(b1-4)]Man(a1-3)[Gal(b1-4)GlcNAc(b1-2)[Gal(b1-4)GlcNAc(b1-6)]Man(a1-6)]Man(b1-4)GlcNAc(b1-4)GlcNAc
Outline: as §1

[13] = biological target: Gal(b1-4)GlcNAc(b1-3)Gal(b1-4)GlcNAc
Outline: as §1

[14] = biological target: Gal(b1-4)GlcNAc(b1-3)[Gal(b1-4)GlcNAc(b1-6)]Gal(b1-4)GlcNAc
Outline: as §1

[15] = biological target: Gal3S(b1-4)[Fuc(a1-3)]Glc
Outline: as §1

[16] = biological target: Gal6S(b1-4)Glc
Outline: as §1

[17] = biological target: GalNAc(a1-3)GalNAc
Outline: as §1

[18] = biological target: GlcNAc(a1-4)Gal(b1-4)GlcNAc(b1-3)Gal(b1-4)GlcNAc(b1-3)Gal(b1-4)GlcNAc
Outline: as §1

[19] = biological target: GlcNAc(a1-6)Gal(b1-4)GlcNAc
Outline: as §1

[20] = biological target: GlcNAc(b1-3)Man
Outline: as §1

[21] = biological target: GlcNAc(b1-3)[GlcNAc(b1-4)][GlcNAc(b1-6)]GlcNAc
Outline: as §1

[22] = biological target: GlcNAc(b1-4)Gal(b1-4)GlcNAc
Outline: as §1

[23] = biological target: GlcNAc(b1-4)GlcNAc(b1-4)GlcNAc(b1-4)GlcNAc(b1-4)GlcNAc
Outline: as §1

[24] = biological target: GlcNAc(b1-6)GalNAc
Outline: as §1

[25] = biological target: Kdn(a2-3)Gal(b1-3)GalNAc
Outline: as §1

[26] = biological target: Man(a1-2)Man(a1-2)Man(a1-6)[Man(a1-3)]Man
Outline: as §1

[27] = biological target: Man(a1-2)Man(a1-3)[Man(a1-6)]Man(a1-6)[Man(a1-2)Man(a1-3)]Man(b1-4)GlcNAc(b1-4)GlcNAc
Outline: as §1

[28] = biological target: Man(a1-3)[Man(a1-6)]Man(a1-6)[Man(a1-3)]Man
Outline: as §1

[29] = biological target: Neu5Ac(a2-3)Gal(b1-4)GlcNAc
Outline: as §1

[30] = biological target: Neu5Ac(a2-3)Gal(b1-4)GlcNAc(b1-3)Gal(b1-3)GlcNAc
Outline: as §1

B1: Tachylectin-2 (Tachypleus tridentatus), TAL2_TACTR (protein)
chain: VGGESMLRGVYQDKFYQGTYPQNKNDNWLARATLIGKGGWSNFKFLFLSPGGELYGVLNDKIYKGTPPTHDNDNWMGRAKKIGNGGWNQFQFLFFDPNGYLYAVSKDKLYKASPPQSDTDNWIARATEIGSGGWSGFKFLFFHPNGYLYAVHGQQFYKALPPVSNQDNWLARATKIGQGGWDTFKFLFFSSVGTLFGVQGGKFYEDYPPSYAHDNWLARAKLIGNGGWDDFRFLFF
glycan array binding signal (z-score) [1]: -0.309 | glycan array binding signal (z-score) [2]: -0.436 | glycan array binding signal (z-score) [3]: 4.37 | glycan array binding signal (z-score) [4]: 4.29 | glycan array binding signal (z-score) [5]: 4.11 | glycan array binding signal (z-score) [6]: 3.88 | glycan array binding signal (z-score) [7]: -0.296 | glycan array binding signal (z-score) [8]: 0.001 | glycan array binding signal (z-score) [9]: -0.315 | glycan array binding signal (z-score) [10]: -0.357 | glycan array binding signal (z-score) [11]: -0.295 | glycan array binding signal (z-score) [12]: -0.294 | glycan array binding signal (z-score) [13]: -0.367 | glycan array binding signal (z-score) [14]: -0.43 | glycan array binding signal (z-score) [15]: -0.39 | glycan array binding signal (z-score) [16]: -0.268 | glycan array binding signal (z-score) [17]: 4.41 | glycan array binding signal (z-score) [18]: 3.96 | glycan array binding signal (z-score) [19]: 4.99 | glycan array binding signal (z-score) [20]: -0.096 | glycan array binding signal (z-score) [21]: -0.413 | glycan array binding signal (z-score) [22]: 1.17 | glycan array binding signal (z-score) [23]: 0.004 | glycan array binding signal (z-score) [24]: 1.42 | glycan array binding signal (z-score) [25]: -0.296 | glycan array binding signal (z-score) [26]: -0.33 | glycan array binding signal (z-score) [27]: -0.173 | glycan array binding signal (z-score) [28]: -0.344 | glycan array binding signal (z-score) [29]: -0.374 | glycan array binding signal (z-score) [30]: -0.256
